# Results from publication PMC4336329 (PLoS ONE, 2015).
# Hit rate of the full screen: of about 310,000 compounds, about 14,000 (4.5%) showed an effect of 50% or more. Effects have a minus sign here. Many of the other results were omitted from the sample, so strong results are more common in it than they were.
# Biological target: human ether-à-go-go-related gene (hERG) potassium channel (human, UniProt Q12809)
# Experiment: primary screen, population patch clamp on CHO cells stably expressing hERG; higher = less effect of the substance
# Procedure: Briefly, Chinese hamster ovary (CHO) cells stably expressing the hERG channel were dislodged from tissue culture flasks and dispensed into PPC plates. […] During the recording, background leak currents were estimated by a 100 ms step to -80 mV from an initial holding potential of -70 mV and subtracted from the subsequent current measurement. The campaign was conducted in two phases using slight differences in recording protocol. In the first phase, the initial voltage pulse used a 100 ms step to -30 mV from a holding potential of -70 mV, a 2 s conditioning step to +25 mV, and a 2 s test step to -30 mV. During the second phase of the screen, the potential during the conditioning step was raised to +45 mV. In both phases of the campaign, a secondary voltage pulse was applied using the same parameters as the second phase initial pulse. The initial and secondary pulses were applied in the absence of compound, and upon application of 1 μM and 10 μM test concentrations. […]
# 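Also: peak tail current of the secondary pulse compared with the same well before compound.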
# Sequence of human ether-à-go-go-related gene (hERG) potassium channel (Q12809 whole entry, looked up): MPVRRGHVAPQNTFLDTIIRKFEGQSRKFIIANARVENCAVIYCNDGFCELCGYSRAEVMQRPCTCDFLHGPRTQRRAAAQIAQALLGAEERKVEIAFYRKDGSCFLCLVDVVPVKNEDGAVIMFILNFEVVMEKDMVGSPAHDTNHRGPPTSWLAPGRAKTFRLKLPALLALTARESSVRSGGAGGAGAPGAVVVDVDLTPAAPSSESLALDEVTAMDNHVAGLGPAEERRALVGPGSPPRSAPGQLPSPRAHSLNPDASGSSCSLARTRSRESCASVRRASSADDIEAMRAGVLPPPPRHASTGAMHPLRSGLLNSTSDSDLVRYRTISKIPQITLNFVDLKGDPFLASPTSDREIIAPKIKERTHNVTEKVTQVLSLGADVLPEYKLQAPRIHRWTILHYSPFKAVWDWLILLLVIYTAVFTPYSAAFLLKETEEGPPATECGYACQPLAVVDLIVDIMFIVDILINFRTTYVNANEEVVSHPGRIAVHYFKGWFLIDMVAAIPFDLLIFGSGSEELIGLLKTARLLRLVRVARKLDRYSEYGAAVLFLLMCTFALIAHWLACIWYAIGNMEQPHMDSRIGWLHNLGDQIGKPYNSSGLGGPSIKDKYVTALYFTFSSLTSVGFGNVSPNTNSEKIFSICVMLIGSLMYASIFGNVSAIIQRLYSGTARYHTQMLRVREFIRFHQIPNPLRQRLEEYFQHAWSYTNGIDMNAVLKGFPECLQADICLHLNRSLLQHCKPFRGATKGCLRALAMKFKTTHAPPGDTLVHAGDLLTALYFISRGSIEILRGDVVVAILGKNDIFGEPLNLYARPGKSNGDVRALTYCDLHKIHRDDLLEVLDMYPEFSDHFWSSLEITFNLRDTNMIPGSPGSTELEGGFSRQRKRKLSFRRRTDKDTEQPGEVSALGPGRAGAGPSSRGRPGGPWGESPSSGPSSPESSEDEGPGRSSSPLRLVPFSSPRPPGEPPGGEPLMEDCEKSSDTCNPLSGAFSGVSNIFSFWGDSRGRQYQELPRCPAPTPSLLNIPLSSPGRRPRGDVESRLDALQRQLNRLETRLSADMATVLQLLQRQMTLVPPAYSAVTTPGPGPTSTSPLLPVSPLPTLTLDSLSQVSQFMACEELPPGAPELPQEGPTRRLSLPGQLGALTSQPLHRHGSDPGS
row,SMILES,"hERG current change (%, negative = inhibition) at 10uM"
1,COc1cc(CCc2ccc3c(c2)OCO3)oc(=O)c1,4.95%
2,O=C(NCc1cccnc1)c1cn(-c2ccccc2)nc1-c1cccs1,-32%
3,CCCCCC(=O)Nc1cccc(C2=NOC3(C2)C[C@H](C(N)=O)N(C(=O)COc2ccc(Cl)cc2)C3)c1 (stereo partly drawn),-22%
4,CCOC(=O)C(c1ccccc1)N1CCN(c2ccc(OC)cc2)CC1 (stereo not drawn),4.91%
5,CC1(C)CC2(CC(c3ccccc3)Oc3cc(O)ccc32)NC(=S)N1 (stereo not drawn),-1.82%
6,Cc1cc(C)n2cc(CSc3nnnn3-c3ccccc3)nc2n1,-56.3%
7,O=C(O)CCC(=O)Nc1cc(C(F)(F)F)cc(C(F)(F)F)c1,15.1%
8,CCCCP(=O)(CCCC)Cc1ccccc1,15.3%
9,O=C(Cc1ccccc1)N1CCCC(c2nc(-c3ccc(S(=O)(=O)N4CCCC4)cc3)no2)C1 (stereo not drawn),-9.11%
10,COc1cccc(OCC(=O)Nc2c3c(nn2-c2ccccc2)CS(=O)(=O)C3)c1,-48.5%
11,O=C(c1ccco1)N1CCN(C(=O)c2ccc(-c3cccc(C(F)(F)F)c3)o2)CC1,-79.9%
12,CC(C)(CNC(=O)c1cc(-c2ccc(Cl)s2)nc2ccccc12)N1CCOCC1,-55.1%
13,Cc1ccc(S(=O)(=O)CC(=O)N2CCCC2)cc1,-0.506%
14,COc1ccc(C)cc1N(CC(=O)N1CCCCCC1)S(C)(=O)=O,12.2%
15,CC(OC(=O)C1CCCC1)C(=O)Nc1ncc(Cl)cc1Cl (stereo not drawn),-2.36%
16,Cc1nc2ccccc2n1CC(O)COc1ccc(Br)cc1 (stereo not drawn),-49.9%
17,CC(=O)c1cccc(NC(=O)CSc2n[nH]c(-c3ccncc3)n2)c1,10.5%
18,O=C(CSc1ccc(Br)cc1)NC1CCS(=O)(=O)C1 (stereo not drawn),5.33%
19,COc1cccc(NC(=O)CN(C)C(=O)c2ccc3c(c2)CC(c2ccccc2)OC3=O)c1 (stereo not drawn),-66.9%
20,CCCCCC(=O)Nc1cccc(C2=NOC3(C2)C[C@H](C(N)=O)N(C(=O)CC)C3)c1 (stereo partly drawn),6.18%
21,Cc1ccc(C(=O)C2CN(C)CC2C(=O)c2ccc(C)cc2)cc1 (stereo not drawn),-57%
22,CC(NCC(O)COc1ccccc1)C1COc2ccccc2O1 (stereo not drawn),-46.7%
23,Cc1cc(NC(=O)Cn2nnc(-c3ccccc3NC(=O)c3ccccc3F)n2)no1,12.5%

row,SMILES,"hERG current change (%, negative = inhibition) at 10uM"
1,COc1ccccc1CNc1nc2ccccc2n1CCN1CCCCC1,-61.5%
2,COc1ccc(NS(=O)(=O)c2cc3c(cc2C)NC(=O)CO3)c(OC)c1,-15.3%
3,Cc1cccc2cc(CN(CC3CCCO3)C(=O)c3cccnc3)c3nnnn3c12 (stereo not drawn),-5.82%
4,NC(=O)c1cc[n+](CC2=C(C(=O)[O-])N3C(=O)[C@@H](NC(=O)C(c4ccccc4)S(=O)(=O)[O-])[C@H]3SC2)cc1.[Na+] (stereo partly drawn),20.3%
5,O=C(NCc1ccco1)C1CC(c2ccc(Cl)cc2)=NO1 (stereo not drawn),1.47%
6,COc1ccc2c(C)cc(N3CCCCCC3)nc2c1.O=C(O)C(=O)O,-82%
7,Cc1cc(C(=O)N/N=C/c2ccc(-c3cccc(Br)c3)o2)n[nH]1,12.4%
8,COc1ccc(NC(=S)Nc2ccc3cn[nH]c3c2)cc1,-11.9%
9,C=CCN1CC(c2nc3ccccc3n2Cc2cccc3ccccc23)CC1=O (stereo not drawn),-24.2%
10,O=C(Nc1ccccc1N1CCOCC1)c1cccc([N+](=O)[O-])c1,-17.7%
11,COCCCNC(=O)c1ccc(OC)c(OC2CCN(C(C)C)CC2)c1,10.3%
12,CCOC(=O)C1CCN(C(=O)c2sc3nc(-c4ccccc4)cn3c2C)CC1,-41%
13,Cc1cc(OC(=O)c2cccc(Cl)c2)c([N+](=O)[O-])c(=O)[nH]1,19.9%
14,Cc1ccc2c(c1)c1ncnc(N3CCc4ccccc4C3)c1n2C,0.68%
15,COC(=O)c1ccc(C23CC4(C2)[C@H](CN(Cc2cccnc2)[C@@H]4c2ccccc2)C3c2ccccc2)cc1 (stereo partly drawn),12.8%
16,CC(=O)Nc1ccc2c(c1)OCCOCCOc1cc(NC(C)=O)ccc1OCCOCCOCCO2,-2.81%
17,Cc1ccc(C2(C)NC(=O)N(CC(=O)N3CCN(S(=O)(=O)c4cccc(F)c4)CC3)C2=O)cc1 (stereo not drawn),-65.7%
18,CCn1ccnc1CN1CCc2c([nH]c3ccccc23)C1CC(C)C (stereo not drawn),-67.9%
19,COc1ccc(C2/C(=C(/O)c3ccccc3)C(=O)C(=O)N2c2ncccn2)cc1OC (stereo not drawn),7.54%
20,Cc1cc(-c2cccs2)c2c(N)c(C(=O)c3ccc4c(c3)OCO4)sc2n1,5.2%
21,O=C(NCc1ccco1)c1cc(-c2ccccc2)nc2ccccc12,-16.5%
22,COc1ccccc1CNC(=O)c1cnccn1,0.0654%
23,O=C(O)CSc1nnc(Nc2ccccc2)n1-c1ccccc1,18.6%

row,SMILES,"hERG current change (%, negative = inhibition) at 10uM"
1,Cc1ccc(NC(=O)/C(=C/c2ccncc2)NC(=O)c2ccccc2)cc1,-9.82%
2,CC(=O)c1ccc(NC(=O)CO/N=C(\C)c2cccs2)cc1,-8.22%
3,COc1cc(CN2CCN(Cc3ccc([N+](=O)[O-])cc3)CC2)c([N+](=O)[O-])cc1OC.O=C(O)C(=O)O,-68.2%
4,CCCCSc1nnc(C)c(=O)[nH]1,3.25%
5,COc1ccccc1NC(=O)CN1C(=O)NC2(CCCCCCC2)C1=O,1.08%
6,CC(=O)c1cc(C#N)c(SCc2ccc([N+](=O)[O-])cc2)nc1C,17.7%
7,O=C(/C=C/c1ccc([N+](=O)[O-])cc1)NCCc1ccccc1,-14.4%
8,COc1ccc(-c2[nH]ncc2CN2CCN(C(=O)c3ccco3)CC2)cc1F,-6.81%
9,CCn1cc(C(=O)NCCCN(CC(C)C)CC(C)C)c(=O)c2cc(S(=O)(=O)N(C)C3CCCCC3)ccc21,-69.6%
10,COc1ccc(S(=O)(=O)NCC2CCCN(C(=O)c3ccccc3)C2)cc1 (stereo not drawn),8.3%
11,COc1ccc(COC(=O)C2CC(=O)N(Cc3ccccc3)C2)cc1 (stereo not drawn),-34.1%
12,O=C(Cc1ccccc1)Nc1cccc(N2C(=O)C=CC2=O)c1,-4.45%
13,Cc1nc2c(cnn2-c2ccccc2)c(=O)n1/N=C/c1ccccc1,11.9%
14,Cc1cc(O)ccc1N/C=C(\C#N)c1nc2ccccc2o1,10.2%
15,COC(=O)c1c(C)oc2c1cc(NS(=O)(=O)c1ccc(C(=O)O)cc1)c1ccccc12,7.86%
16,Cc1ccc(S(=O)(=O)N2CCN(CC(=O)N/N=C\c3ccc(Cl)c([N+](=O)[O-])c3)CC2)cc1,-30.8%
17,CCC(O)(CC)C(=O)NN(C(=O)CCl)c1ccccc1,8.94%
18,CCOc1ccc(CN(C)C(=O)c2ccc(=O)[nH]c2)cc1,16.6%
19,CCN(CC)CCN(C(=O)/C=C/c1cccs1)c1nc2ccc(C)cc2s1.Cl,-10.8%
20,CCN1CCN(c2nc3c(c(=O)[nH]c(=O)n3C)n2CCCc2ccccc2)CC1,-79.2%
21,COc1ccc(NC(=O)C2CCN(S(=O)(=O)c3cccc4cccnc34)CC2)cc1OC,9.47%
22,COc1cccc(NC(=O)CN2CCCCCC2)c1.Cl,11.6%
23,O=C(NCCN1CCN(C(=O)c2cccc([N+](=O)[O-])c2)CC1)C(=O)NCc1ccc(Cl)cc1,-50.1%

row,SMILES,"hERG current change (%, negative = inhibition) at 10uM"
1,Cc1cc2cc3c(cc2nc1SCC(=O)N1CCN(C(=O)c2ccco2)CC1)OCO3,-35.3%
2,O=C(CCN=C1NS(=O)(=O)c2ccccc21)OCC(=O)c1ccc(F)cc1,-3.17%
3,COc1ccc(S(=O)(=O)N2CCOCC2)cc1C(=O)N(C)Cc1ccccc1F,-37.8%
4,Cc1ccc(/C=N/NC(=O)COc2ccccc2-c2ccccc2)cc1,-3.49%
5,Cc1ccc(NC(=O)c2ccc(CSc3nnnn3C)cc2)cc1,-15.3%
6,S=C(NCc1cccnc1)Nc1cccc2ccccc12,-9.3%
7,COc1ccc(N2CCN(C(=O)CSc3ncnc4c3cnn4-c3ccccc3C)CC2)cc1,10.8%
8,O=C(C1=C[C@H](c2coc3ccccc3c2=O)C[C@H](OCCCCO)O1)N1CCN(Cc2ccccc2)CC1,-61.5%
9,O=C1CCCc2nn(-c3ccccc3)nc21,11.3%
10,COC(=O)c1ccccc1OCC(=O)N1CCN(c2ccc(F)cc2)CC1,-44.9%
11,Cc1cc(-c2onc(C)c2C(=O)Oc2ccc(Cl)cc2)no1,-2.56%
12,CC(Oc1ccc(Br)cc1)C(=O)NC1CCN(Cc2ccccc2)CC1 (stereo not drawn),-80.4%
13,COC(=O)C(NNc1ccccc1C)(NC(=O)c1ccc(F)cc1)C(F)(F)F (stereo not drawn),-1.2%
14,CCCOc1ccc(C2C(C(=O)c3cc4ccccc4o3)=C(O)C(=O)N2c2cc(C)on2)cc1OC (stereo not drawn),25.3%
15,Cc1nc2nc(SCc3ccc([N+](=O)[O-])cc3)[nH]c2cc1Br,1.02%
16,Br.COc1ccc(C2=CSC3=NCCN23)cc1,-6.09%
17,Cc1ccccc1-n1c(Cc2cccs2)n[nH]c1=S,14.3%
18,CCOC(=O)c1c(CS(=O)(=O)c2ccccc2)n(C)c2cc(Br)c(O)c(CN(C)C)c12,-50.4%
19,O=C(NC1CCN(Cc2ccccc2)CC1)c1cccc(S(=O)(=O)Nc2ccc(Br)cc2)c1,-59.7%
20,COc1cc(Cl)ccc1OCc1cc(C(=O)N2C[C@]3(C)C[C@H]2CC(C)(C)C3)no1,-8.91%
21,O=C(c1ccc(-c2ccccc2)cc1)N1CCN(c2ccccn2)CC1,-36.4%
